Records with an inconclusive call do not appear. Active and inactive are the calls of the source. The calls were made as follows, unless noted: active = hit-call score of the fitted dose curve at least 0.9, where 1 is the maximum; inactive = score below 0.9.
Legend:
[1] = ATG_PBREM_CIS: Attagene CIS-FACTORIAL HepG2 Assay for human Phenobarbital-responsive Enhancer Module (PBREM) (AID 2282955); conditions: HepG2 PBREM cis-reporter, Attagene multiplexed transcription; actives raise or lower the signal
How it was run: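 Multiplexed cis-reporter readout in human hepatoma HepG2 cells; PBREM-regulated transcript quantified after 24 h exposure by fluorescent RT-PCR fragment analysis. Signal changes up or down fitted relative to DMSO.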

[2] = ATG_PXRE_CIS: Attagene CIS-FACTORIAL HepG2 Assay for human Pregnane X Receptor Element (PXRE) (AID 2282957); conditions: HepG2 Attagene CIS-FACTORIAL PXRE reporter, mRNA; actives raise or lower the signal
How it was run: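 Cells: HepG2, transiently transfected reporter units under cis promoter control. Exposure: 24 h. Detection: reporter mRNA via RT-PCR/CE fluorescence; bidirectional fitting, DMSO-referenced.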

[3] = ATG_PPRE_CIS: Attagene CIS-FACTORIAL HepG2 Assay for human Peroxisome Proliferator-activated Response Element (PPRE) (AID 2282958); conditions: HepG2 PPRE cis-element reporter, Attagene transcription factor profiling; actives raise or lower the signal
How it was run: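 DMSO served as negative control and baseline for bidirectional curve fitting. Signal came from PPRE-regulated reporter mRNA in HepG2 cells, measured 24 h post-dosing by RT-PCR, 6-FAM primer extension and capillary electrophoresis.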

[4] = ATG_RORE_CIS: Attagene CIS-FACTORIAL HepG2 Assay for human RAR-related Orphan Receptor Element (RORE) (AID 2282959); conditions: HepG2 Attagene cis-factorial RORE reporter, mRNA; actives raise or lower the signal
How it was run: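 Transfect HepG2 with MRTUs; treat 24 h; extract RNA; RT with oligo(dT); PCR with reporter-specific primers; 6-FAM primer extension; HpaI digest 2 h at 37 C; capillary electrophoresis. Fit vs DMSO, bidirectional.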

[5] = ATG_Sox_CIS: Attagene CIS-FACTORIAL HepG2 Assay for human SRY-box transcription factor (SOX) (AID 2282960); conditions: HepG2 Attagene cis-factorial SOX reporter, mRNA; actives raise or lower the signal
How it was run: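 Fluorescence-labelled cDNA fragments from reporter transcripts, sized by CE, give the signal. Cells: HepG2, transiently transfected with cis-regulated reporter units. Exposure 24 h; DMSO negative control; bidirectional curve fitting.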

[6] = target: Transcription factor Sp1 (Homo sapiens) (UniProt P08047); test: ATG_Sp1_CIS: Attagene CIS-FACTORIAL HepG2 Assay for human Specificity Protein 1 (Sp1) (AID 2282961); conditions: HepG2 Sp1 cis-reporter transcription, actives raise or lower the signal
How it was run: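 Chemicals are dosed onto HepG2 cells transfected with multiple cis-promoter reporter constructs, and after 24 h reporter RNA is reverse-transcribed, PCR-amplified and resolved by capillary electrophoresis for fluorescence quantitation; activity is scored up or down against DMSO.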

[7] = ATG_SREBP_CIS: Attagene CIS-FACTORIAL HepG2 Assay for human Sterol Regulatory Element Binding (SREBP) (AID 2282962); conditions: HepG2 Attagene cis-factorial SREBP reporter, mRNA; actives raise or lower the signal
How it was run: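 mRNA induction of transfected cis-promoter reporters in HepG2 cells, 24 h post-dose. Detection: RT-PCR with 6-FAM-labelled products, HpaI digest, capillary electrophoresis. DMSO served as negative control and baseline.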

[8] = target: Signal transducer and activator of transcription 3 (Homo sapiens) (UniProt P40763); test: ATG_STAT3_CIS: Attagene CIS-FACTORIAL HepG2 Assay for human Signal Transducer and Activator of Transcription 3 (STAT3) (AID 2282963); conditions: HepG2, Attagene cis-factorial STAT3 reporter transcription; actives raise or lower the signal
How it was run: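 Endogenous STAT3-responsive cis-element activity was read in transiently transfected HepG2 cells after 24 h treatment. Reporter transcripts were quantified via RT-PCR and capillary electrophoresis, with DMSO as negative control and bidirectional curve fitting.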

[9] = ATG_TA_CIS: Attagene CIS-FACTORIAL HepG2 Assay for human TA Basal Promoter (AID 2282964); conditions: HepG2 Attagene CIS-factorial TA basal promoter reporter; actives raise or lower the signal
How it was run: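 HepG2 cells transiently transfected with multiple reporter units under cis promoter elements, reporting endogenous transcription factor activity; this endpoint tracks the TA basal promoter as background control. Reporter mRNA after 24 h dosing measured by RT-PCR/capillary electrophoresis; bidirectional fits versus DMSO.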

[10] = ATG_TCF_b_cat_CIS: Attagene CIS-FACTORIAL HepG2 Assay for human T-Cell-Factor with beta-catenin (TCF/b-cat) (AID 2282965); conditions: HepG2 TCF/beta-catenin cis-reporter transcription, actives raise or lower the signal
How it was run: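 Measured: reporter mRNA in HepG2 transiently transfected with cis-promoter reporter units, 24 h after chemical addition. Fitting was bidirectional, DMSO as negative control.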

[11] = ATG_TAL_CIS: Attagene CIS-FACTORIAL HepG2 Assay for human TAL Basal Promoter (AID 2282966); conditions: HepG2 Attagene cis-factorial TAL promoter reporter; actives raise or lower the signal;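 also: background control endpoint measuring basal TAL promoter reporter mRNA not a specific factor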
How it was run: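 RT-PCR plus capillary electrophoresis quantifies reporter mRNA induction in transiently transfected HepG2 cells after 24 h chemical treatment. DMSO serves as negative control and baseline for bidirectional fitting.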

[12] = ATG_TGFb_CIS: Attagene CIS-FACTORIAL HepG2 Assay for human Transforming Growth Factor (TGF) (AID 2282967); conditions: HepG2 Attagene CIS TGFb reporter, mRNA transcription; actives raise or lower the signal
How it was run: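 HepG2 cells transiently transfected with cis-promoter-driven multiple reporter units measure endogenous TF activity; reporter mRNA quantified at 24 h by RT-PCR, FAM labeling, HpaI digestion and capillary electrophoresis. Bidirectional fit vs DMSO.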

[13] = ATG_VDRE_CIS: Attagene CIS-FACTORIAL HepG2 Assay for human Vitamin D Receptor Element (VDRE) (AID 2282968); conditions: HepG2 VDRE cis-reporter transcription, actives raise or lower the signal
How it was run: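 Reporter mRNA induction, quantified by capillary electrophoresis of fluorescently labelled RT-PCR products, was read 24 h after dosing HepG2 cells carrying transiently transfected cis-regulated reporter units; gain or loss relative to DMSO.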

[14] = target: Nuclear receptor subfamily 1 group I member 3 (Homo sapiens) (UniProt Q14994); test: ATG_CAR_TRANS: Attagene TRANS-FACTORIAL HepG2 Assay for human Constitutive Androstane Receptor (CAR) (AID 2282969; active = hit-call score of the fitted dose curve at least 0.9, where 1 is the maximum;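 also: activators raise reporter mRNA above DMSO so AC50 marks induction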); conditions: HepG2 Attagene TRANS-FACTORIAL CAR reporter
How it was run: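 Readout is reporter mRNA induction, quantified by fluorescent primer extension and capillary electrophoresis after RT-PCR. Cells were HepG2 transiently carrying chimeric NR-Gal4 constructs with GAL4-UAS reporters, treated for 24 h; activity scored upward from DMSO.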

[15] = target: Estrogen receptor (Homo sapiens) (UniProt P03372); test: ATG_ERa_TRANS: Attagene TRANS-FACTORIAL HepG2 Assay for human Estrogen Receptor alpha (ERa) (AID 2282970; active = hit-call score of the fitted dose curve at least 0.9, where 1 is the maximum); conditions: HepG2 Attagene TRANS ERa GAL4 reporter, mRNA
How it was run: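 Cells: HepG2, transiently transfected. Construct: GAL4-UAS reporter units regulated by exogenous NR-Gal4 chimeras. Time: 24 h. Detection: reporter mRNA by RT-PCR, capillary electrophoresis, fluorescence. Baseline: DMSO, upward fitting.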

[16] = target: X-box-binding protein 1 (Homo sapiens) (UniProt P17861); test: ATG_Xbp1_CIS: Attagene CIS-FACTORIAL HepG2 Assay for human X-box Binding Protein 1 (XBP1) (AID 2282972); conditions: HepG2 XBP1 cis-element reporter, Attagene multiplex; actives raise or lower the signal
How it was run: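 Fluorescence-labelled cDNA fragments from reporter transcripts, separated by capillary electrophoresis, give the signal. Source: HepG2 cells transfected with promoter-driven reporter units, harvested 24 h post-dose. DMSO served as reference for bidirectional curve fitting.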

[17] = ATG_GAL4_TRANS: Attagene TRANS-FACTORIAL HepG2 Assay for GAL4 (Internal Marker) (AID 2282976; active = hit-call score of the fitted dose curve at least 0.9, where 1 is the maximum); conditions: HepG2 Attagene TRANS GAL4 internal marker reporter
How it was run: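 In transfected human HepG2 liver cells dosed 24 h, GAL4 reporter mRNA serves as a baseline marker. Detection by RT-PCR with fluorescent capillary electrophoresis, activity fitted upward relative to DMSO.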

[18] = target: Steroid hormone receptor ERR1 (Homo sapiens) (UniProt P11474); test: ATG_ERRa_TRANS: Attagene TRANS-FACTORIAL HepG2 Assay for human Estrogen-Related Receptor alpha (ERRa) (AID 2282971; active = hit-call score of the fitted dose curve at least 0.9, where 1 is the maximum); conditions: HepG2 Attagene TRANS reporter, ERRa transactivation
How it was run: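 Reporter transcripts from ERRa-Gal4 chimera activity measured in transiently transfected human HepG2 cells 24 hours after dosing, using RT-PCR with 6-FAM primer extension, HpaI digestion and capillary electrophoresis; DMSO is baseline.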

[19] = ATG_M_19_TRANS: Attagene TRANS-FACTORIAL HepG2 Assay for M19 Transcription Factor (Internal Marker) (AID 2282974; active = hit-call score of the fitted dose curve at least 0.9, where 1 is the maximum); conditions: HepG2 Attagene TRANS-FACTORIAL M19 internal marker reporter
How it was run: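 Multiplexed TRANS format: HepG2 liver cells bearing transient GAL4-UAS reporter units, chemical treatment 24 h, reporter transcripts quantified by RT-PCR plus capillary electrophoresis. DMSO defines baseline.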

Measured: AC50

Chain of Signal transducer and activator of transcription 3 (Homo sapiens) (P40763 whole entry, looked up): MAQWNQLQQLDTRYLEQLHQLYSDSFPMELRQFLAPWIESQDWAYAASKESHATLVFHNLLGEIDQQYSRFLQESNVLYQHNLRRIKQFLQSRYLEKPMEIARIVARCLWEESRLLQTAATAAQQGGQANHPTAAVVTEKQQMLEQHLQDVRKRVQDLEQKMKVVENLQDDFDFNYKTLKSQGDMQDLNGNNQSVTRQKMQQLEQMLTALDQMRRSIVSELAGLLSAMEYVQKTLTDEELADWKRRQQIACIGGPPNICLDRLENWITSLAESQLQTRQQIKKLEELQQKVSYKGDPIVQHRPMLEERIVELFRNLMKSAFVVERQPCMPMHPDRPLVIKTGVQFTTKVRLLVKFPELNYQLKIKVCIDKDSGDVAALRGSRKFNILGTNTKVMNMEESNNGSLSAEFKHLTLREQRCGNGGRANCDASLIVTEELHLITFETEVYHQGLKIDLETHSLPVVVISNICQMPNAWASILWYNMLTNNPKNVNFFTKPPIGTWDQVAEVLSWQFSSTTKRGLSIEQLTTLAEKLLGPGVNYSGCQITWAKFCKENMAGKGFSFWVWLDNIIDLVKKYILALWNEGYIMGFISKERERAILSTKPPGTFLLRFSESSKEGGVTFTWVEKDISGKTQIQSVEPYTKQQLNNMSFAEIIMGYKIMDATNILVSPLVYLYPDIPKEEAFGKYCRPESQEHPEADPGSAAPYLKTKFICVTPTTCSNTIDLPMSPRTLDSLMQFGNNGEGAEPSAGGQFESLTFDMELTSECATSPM
Chain of X-box-binding protein 1 (Homo sapiens) (P17861 whole entry, looked up, the tested form may be a part): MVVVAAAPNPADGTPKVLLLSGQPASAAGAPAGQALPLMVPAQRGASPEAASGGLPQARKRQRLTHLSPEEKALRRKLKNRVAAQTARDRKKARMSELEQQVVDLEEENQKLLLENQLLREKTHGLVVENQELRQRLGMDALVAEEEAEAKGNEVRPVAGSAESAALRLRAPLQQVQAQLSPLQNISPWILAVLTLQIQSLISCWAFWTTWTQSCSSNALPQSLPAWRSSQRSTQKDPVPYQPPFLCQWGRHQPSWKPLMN
Chain of Nuclear receptor subfamily 1 group I member 3 (Homo sapiens) (Q14994 whole entry, looked up, the tested form may be a part): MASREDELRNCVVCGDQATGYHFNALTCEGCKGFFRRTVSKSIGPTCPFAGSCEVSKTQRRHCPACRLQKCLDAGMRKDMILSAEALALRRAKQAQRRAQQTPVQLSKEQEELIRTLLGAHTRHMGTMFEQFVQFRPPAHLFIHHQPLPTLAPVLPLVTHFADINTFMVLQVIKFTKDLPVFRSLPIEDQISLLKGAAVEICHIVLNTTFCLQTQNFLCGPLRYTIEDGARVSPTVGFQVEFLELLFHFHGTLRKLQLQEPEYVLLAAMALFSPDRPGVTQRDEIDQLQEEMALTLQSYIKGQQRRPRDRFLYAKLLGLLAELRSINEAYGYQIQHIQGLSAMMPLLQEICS
Chain of Transcription factor Sp1 (Homo sapiens) (P08047 whole entry, looked up): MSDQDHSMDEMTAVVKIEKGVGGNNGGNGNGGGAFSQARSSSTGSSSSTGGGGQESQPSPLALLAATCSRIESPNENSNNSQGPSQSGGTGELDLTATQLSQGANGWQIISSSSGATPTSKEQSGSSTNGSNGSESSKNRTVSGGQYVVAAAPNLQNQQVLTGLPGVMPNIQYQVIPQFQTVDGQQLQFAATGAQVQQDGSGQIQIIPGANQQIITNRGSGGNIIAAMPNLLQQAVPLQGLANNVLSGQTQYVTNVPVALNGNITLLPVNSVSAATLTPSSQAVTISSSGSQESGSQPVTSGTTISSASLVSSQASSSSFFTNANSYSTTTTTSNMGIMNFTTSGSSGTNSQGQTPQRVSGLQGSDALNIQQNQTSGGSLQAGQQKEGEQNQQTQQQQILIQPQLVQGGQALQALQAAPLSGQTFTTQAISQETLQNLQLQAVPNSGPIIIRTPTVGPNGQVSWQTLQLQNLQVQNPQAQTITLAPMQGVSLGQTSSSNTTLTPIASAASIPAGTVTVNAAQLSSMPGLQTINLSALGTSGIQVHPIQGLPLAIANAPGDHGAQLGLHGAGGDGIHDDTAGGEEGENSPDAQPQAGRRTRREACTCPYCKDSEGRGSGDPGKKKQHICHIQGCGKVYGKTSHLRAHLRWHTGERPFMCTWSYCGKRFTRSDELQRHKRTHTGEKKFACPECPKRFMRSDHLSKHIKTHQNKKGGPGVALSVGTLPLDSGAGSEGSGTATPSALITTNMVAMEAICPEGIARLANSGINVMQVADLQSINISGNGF
Chain of Estrogen receptor (Homo sapiens) (P03372 whole entry, looked up, the tested form may be a part): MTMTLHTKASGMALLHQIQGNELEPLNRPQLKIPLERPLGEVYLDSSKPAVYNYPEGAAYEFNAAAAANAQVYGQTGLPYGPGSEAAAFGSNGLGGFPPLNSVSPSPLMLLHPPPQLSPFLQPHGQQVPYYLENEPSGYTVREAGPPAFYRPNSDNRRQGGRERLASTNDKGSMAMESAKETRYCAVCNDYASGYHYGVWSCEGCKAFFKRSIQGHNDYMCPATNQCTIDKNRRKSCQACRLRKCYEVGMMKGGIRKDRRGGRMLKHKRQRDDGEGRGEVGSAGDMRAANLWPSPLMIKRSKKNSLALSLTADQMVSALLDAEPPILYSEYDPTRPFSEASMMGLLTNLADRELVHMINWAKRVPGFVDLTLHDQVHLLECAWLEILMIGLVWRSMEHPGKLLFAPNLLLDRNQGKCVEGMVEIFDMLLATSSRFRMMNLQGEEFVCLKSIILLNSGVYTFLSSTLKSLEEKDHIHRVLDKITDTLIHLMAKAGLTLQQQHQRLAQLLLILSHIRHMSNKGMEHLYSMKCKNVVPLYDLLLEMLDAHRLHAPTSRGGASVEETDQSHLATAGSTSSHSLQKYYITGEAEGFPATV
Chain of Steroid hormone receptor ERR1 (Homo sapiens) (P11474 whole entry, looked up, the tested form may be a part): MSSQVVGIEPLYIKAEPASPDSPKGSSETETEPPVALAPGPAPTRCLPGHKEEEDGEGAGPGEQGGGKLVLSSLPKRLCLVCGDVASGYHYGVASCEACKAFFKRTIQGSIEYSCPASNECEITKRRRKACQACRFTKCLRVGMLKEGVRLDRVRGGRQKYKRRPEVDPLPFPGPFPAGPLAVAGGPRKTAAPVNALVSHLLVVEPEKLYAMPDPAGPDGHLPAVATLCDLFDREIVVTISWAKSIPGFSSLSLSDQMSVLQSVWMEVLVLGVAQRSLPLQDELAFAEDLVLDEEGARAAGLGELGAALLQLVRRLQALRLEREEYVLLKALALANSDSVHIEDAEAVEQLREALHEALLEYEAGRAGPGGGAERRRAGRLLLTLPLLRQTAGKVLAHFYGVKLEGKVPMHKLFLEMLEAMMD

C=CC(=O)OCC(F)(F)C(F)(F)C(F)(F)C(F)(F)COC(=O)C=C
active: [4] 40.3 µM | [5] 56.2 µM | [6] 44.7 µM | [7] 72.4 µM | [10] 44.9 µM | [13] 50 µM | [15] 38.3 µM | [16] 36.4 µM
not listed: [18] | [19]
inactive: all other assays above

O=C(O)C(F)(F)C(F)(F)C(F)(F)C(F)(F)C(F)(F)C(F)(F)C(F)(F)C(F)(F)C(F)(F)C(F)F
active: [3] 9.33 µM | [15] 24.6 µM
not listed: [2] | [19]
inactive: all other assays above

C(=C(c1ccccc1)c1ccccc1)c1ccccc1
active: [2] 4.4 µM | [12] 100 µM | [15] 0.0329 µM
not listed: [18]
inactive: all other assays above

FC1CC(F)(F)C(F)(F)C1(F)F (centres undefined)
not listed: [18] | [19]
inactive: all other assays above

Nc1ccc(S(=O)(=O)Nc2nccs2)cc1
not listed: [1] | [2] | [4] | [14]
inactive: all other assays above
